# High-throughput results (PubChem)
# PHOSPHO1 block = blocks human PHOSPHO1 phosphatase activity; Q8TCT1; recombinant PHOSPHO1, absorbance phosphatase assay; inhibition, % at 13.3 µM; actives 1.1% (n = 290,000); AID 1565; in the data active = inhibition above about 60%
# Target sequence (Q8TCT1 whole entry, looked up): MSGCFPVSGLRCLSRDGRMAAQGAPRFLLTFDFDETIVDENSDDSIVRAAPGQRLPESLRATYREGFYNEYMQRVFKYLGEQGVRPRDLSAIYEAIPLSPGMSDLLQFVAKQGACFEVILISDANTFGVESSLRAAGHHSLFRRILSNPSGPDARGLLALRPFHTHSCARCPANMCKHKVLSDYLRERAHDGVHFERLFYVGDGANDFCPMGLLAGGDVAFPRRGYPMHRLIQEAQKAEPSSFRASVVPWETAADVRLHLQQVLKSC
# TPT1 inhibitor = C. albicans TPT1 enzyme inhibition; recombinant caTPT1, FP RNA substrate dephosphorylation; inhibition, % at 5 µM; actives 0.81% (n = 300,000);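 active = inhibition above the mean of all tested compounds plus 3 SD, set per screening campaign, cut at about 24% in these data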;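 note: plate controls were DMSO alone for no effect and ferristatin control at 100 nM for full effect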
# Platelet DG rel = modulates dense granule release in human platelets; human platelet-rich plasma, SFLLRN dense granule ATP release, luminescence; inhibition, %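 (compounds screened at 7.5 µM in platelet-rich plasma)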; actives 0.22% (n = 300,000);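 active = mean replicate score, as percent of positive control, at or above 50; inconclusive = mean below 50 but at least one replicate at or above 50; inactive = mean and every replicate below 50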
# WT yeast gro inh = growth inhibition of WT yeast, mitochondrial fusion screen | mitochondrial fusion phenotypic screen, WT strain | inhibition, % at 10 µM | actives 2.1% (n = 190,000) | AID 1362; in the data active = inhibition above about 58%; tested in S. cerevisiae
# SKKanGAS inh = inhibitors of SKKanGAS S. pyogenes growth in kanamycin (SK-promoter or general growth effect); BacTiter-Glo, 6 h; inhibition, % at 7.5 µM; actives 1.3% (n = 300,000); AID 1662;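 active = mean replicate score, as percent of positive control median, at least 50; inconclusive = mean below 50 but one replicate at or above 50; inactive = mean and every replicate below 50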;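 note: strain carries kanamycin resistance gene driven by streptokinase promoter and grows in 40 µg/ml kanamycin; loss of luminescence reflects streptokinase promoter inhibition or plain growth inhibition; 0% = median of DMSO wells and 100% = positive control at its reference dose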
# Rtt109 Vps75 = inhibitors of Candida albicans Rtt109/Vps75 histone acetyltransferase. Q5AAJ8. purified Rtt109/Vps75, ThioGlo CoA-SH fluorescence, 4 h. inhibition, % at 34.9 µM. actives 0.16% (n = 330,000). AID 540336;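 active = inhibition of at least 50% in every replicate; inconclusive = best replicate reaches 50% inhibition but some replicates fall short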
# Target sequence (Q5AAJ8 whole entry, looked up): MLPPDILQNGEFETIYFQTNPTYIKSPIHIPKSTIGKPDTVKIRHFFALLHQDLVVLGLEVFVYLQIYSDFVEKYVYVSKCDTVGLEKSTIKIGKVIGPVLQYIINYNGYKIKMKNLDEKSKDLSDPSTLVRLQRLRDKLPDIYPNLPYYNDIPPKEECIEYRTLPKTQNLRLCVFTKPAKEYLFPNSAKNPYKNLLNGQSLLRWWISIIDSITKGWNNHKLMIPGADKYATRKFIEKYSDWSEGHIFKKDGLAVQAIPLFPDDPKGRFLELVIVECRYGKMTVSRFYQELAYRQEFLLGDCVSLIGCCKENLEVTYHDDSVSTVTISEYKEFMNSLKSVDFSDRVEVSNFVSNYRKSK
# * marks the source's active call; other numbers are inactive results; ? = inconclusive; . = no result shown. Compounds with a hit are over-represented: about 3.9% of the library has one in this group of screens.
SMILES,PHOSPHO1 block,TPT1 inhibitor,Platelet DG rel,WT yeast gro inh,SKKanGAS inh,Rtt109 Vps75
Cc1ccc(CSc2ncnc3c2cnn3Cc2ccccc2)cc1,5.0,-3.4,-0.3,76.1*,64.8*,-3.1
Cc1ccc2c(C)cc(=S)[nH]c2c1,-75.8,.,14.4,14.6,-4.8,-0.2
O=C(CNC(=O)c1ccccc1)NCC(=O)OCc1ccccc1Cl,60.0*,-7.9,-3.5,18.7,-0.8,2.3
O=C(CC(=O)c1ccccc1)Nc1ccccc1C(F)(F)F,.,-0.8,-2.9,.,-4.2,3.4
C=C(C)COc1ccc(-c2nc(N)ncc2Oc2ccc(OC)cc2)c(O)c1,18.2,4.3,3.4,-0.5,58.0*,2.4
COc1ccc(S(=O)(=O)N2CCN(c3ccccn3)CC2)cc1OC,-26.5,-0.3,-10.7,-15.4,-7.3,53.1*
CS(=O)(=O)NN1C(=O)c2ccccc2NC1c1cccc(O)c1 (centres undefined),-12.7,-5.4,-0.2,1.0,2.2,-44.4
CCN(CC)CCOC(=O)c1ccc(NC(=O)CCCN2C(=O)/C(=C/c3cccs3)SC2=S)cc1,27.4,.,-3.0,.,2.3,-9.2
O=C1CC(N(CCc2ccccc2)C(=S)Nc2ccccc2)C(=O)N1c1ccc(Br)cc1 (centres undefined),16.7,-0.2,-13.4,69.5*,68.8*,5.7
O=C(Nn1c(O)c(C=C2N=c3ccccc3=N2)sc1=S)c1ccc(Cl)cc1,41.6,6.5,-9.7,4.2,16.9,-1.6
COc1cc(S(=O)(=O)NCc2ccc3c(c2)OCO3)ccc1F,.,-1.2,-0.3,.,-0.7,.
Brc1ccc2ncc3ccccc3c2c1,.,.,.,.,.,-3.2
CCCCn1c(N)c(N(CC(C)C)C(=O)c2ccc(OCC3CCCO3)cc2)c(=O)[nH]c1=O (centres undefined),.,-1.6,10.6,.,-1.7,18.5
CCCCNc1c(-c2ccc(-c3ccc(OC)cc3)c(OC)c2)nc2ccccn12,.,.,.,.,.,-23.6
COc1ccc2cc([C@H](C)C(=O)N(C)Cc3ccccc3N3CCCC3)ccc2c1,-2.8,7.3,-2.4,.,12.4,8.1
Cc1ccc(C(=O)N/N=C\c2ccc([N+](=O)[O-])s2)cn1,5.7,-0.2,2.7,-3.9,4.5,2.4
C/C(=C\C(=S)Nc1ccccc1)Nc1ccc2ccccc2c1,-4.6,7.0,-1.4,61.6*,14.0,-0.2
CCCn1cc([C@@H]2C[C@H]3CN(Cc4cccc(Cl)c4)C(=O)[C@]34CCCN24)c(C)n1,28.3,3.3,1.3,.,1.1,-5.1
COc1ccc(C(=O)C[n+]2cn(C(F)F)c3ccccc32)c(F)c1,-24.1,-5.0,-16.9,70.2*,-8.1,-11.3
Cc1ccc(-c2nc(S(=O)(=O)c3ccccc3)c(SCC(=O)NCC3CCCO3)o2)cc1 (centres undefined),-17.4,3.3,-3.2,.,-0.4,-4.3
O=[N+]([O-])c1ccc(NN=Cc2ccc3c(c2)OCO3)nc1,.,.,.,.,.,1.3
O=Nc1c(O)n(Cc2cccc(Cl)c2)c2ccccc12,33.0,1.3,-0.8,67.4*,1.9,6.7
Cc1cccc(C)c1NC(=O)NC1(C(=O)NCc2ccncc2)CCCCC1,22.4,1.4,14.3,.,8.9,-5.6
O=C(COc1ccc(NC(=O)c2ccccc2)cc1)c1ccccc1,23.8,1.8,42.3,.,18.0,21.6
CCOC(=O)C1=CN(Cc2ccco2)S(=O)(=O)N(CC)C1c1ccccc1 (centres undefined),.,.,.,.,.,6.5
SMILES,PHOSPHO1 block,TPT1 inhibitor,Platelet DG rel,WT yeast gro inh,SKKanGAS inh,Rtt109 Vps75
S=C(Nc1ccc(Cl)cc1)c1nc2ccccc2[nH]1,-16.9,-3.0,-4.3,54.5,76.4*,-0.8
CCNc1c(NC(=O)c2ccc3c(c2)OCO3)c(=O)oc2ccccc12,57.9,0.2,0.1,.,-5.2,-2.0
O=[N+]([O-])c1cc([N+](=O)[O-])c2oc(-c3ccccc3)c(Br)c2c1O,36.0,.,2.3,.,69.0*,-5.3
COc1cc(CNCCO)cc(Br)c1OCc1ccccc1Cl,1.5,-2.3,-7.9,78.6*,2.0,12.3
Cn1cc(C(=O)NS(=O)(=O)Nc2ccc(Br)cn2)c2ccccc21,45.3,-0.5,21.8,.,1.3,15.1
N=C1SC(c2ccccc2)C(=O)N1c1ncc(Cc2ccccc2)s1 (centres undefined),0.8,-0.1,-0.5,22.7,97.2*,-5.2
CC(=O)Oc1ccc(/C=C2/SC(=S)N(Cc3ccccc3)C2=O)cc1,6.9,10.1,0.4,.,19.8,8.0
COc1ccccc1CNc1nc(-c2cc(C)n(C)c2C)cs1,-42.6,.,.,9.8,.,9.6
Cc1c(Cl)cccc1NC(=S)N(Cc1cccs1)C1CCCC1,16.6,-0.7,-2.8,67.0*,5.1,-0.7
O=C(COc1ccc(Cl)cc1Cl)NNC(=S)NC(=O)c1ccco1,3.3,0.3,-0.3,.,94.6*,-0.7
CCCc1ccc(-c2cc(N)n[nH]2)cc1,-16.2,-0.4,-1.5,-8.2,112.6*,11.8
COC(=O)[C@H](Cc1ccccc1)NC(=O)O[C@H]1C(=O)c2ccc(OC)cc2O[C@@H]1c1ccc2c(c1)OCO2,-6.1,-0.6,4.2,62.0*,16.1,.
S=C(Nc1ccc(Oc2ccccc2)cc1)NC1CCCCC1,3.5,0.6,.,60.7*,53.7*,0.0
CCc1nc2c(cnn2-c2ccc(Cl)cc2)c(=O)n1-c1ccc(OC)cc1,16.0,-2.0,-1.2,52.9,51.6*,7.2
O=C(NC1CCC(O)CC1)C1CCN(S(=O)(=O)c2c(Cl)cccc2Cl)CC1 (centres undefined),.,.,.,.,.,-9.5
c1ccc(-c2csc(N3CCN(c4ccccn4)CC3)n2)cc1,-17.0,-3.4,0.6,62.8*,-21.0,3.8
N#CC(Sc1ccccn1)c1ccc(Cl)cc1 (centres undefined),-89.9,8.5,4.9,73.1*,-5.3,5.5
Cc1ccc(S(=O)(=O)c2nc(-c3cccs3)oc2SCC(N)=O)cc1,60.3*,9.6,-4.9,-1.7,-2.0,-12.6
O=C(CSc1ncccn1)N1CCN(C(c2ccccc2)c2ccccc2)CC1,85.8*,-5.1,-6.2,20.1,4.6,0.6
c1ccc(-c2csc(N3CCOCC3)n2)cc1,10.7,0.1,1.8,1.0,5.5,9.3
Fc1nc(F)c(F)c(NCCCNc2c(F)c(F)nc(F)c2F)c1F,-5.3,-3.3,-6.0,72.5*,-9.8,-0.9
O=C(Nc1nc(-c2ccccn2)cs1)c1ccc2c(c1)OCCO2,27.7,-2.6,5.4,68.5*,83.5*,-4.9
CC(Sc1ncnc2sccc12)C(=O)Nc1ccc(S(=O)(=O)N2CCOCC2)cc1 (centres undefined),.,.,.,.,.,16.3
O=C(Nc1cccc(O)c1)c1cc(-c2ccccc2Cl)on1,34.8,-0.9,33.7,.,-14.5,-6.2
COc1ccc(S(=O)(=O)N2CCOCC2)cc1NC(=O)CSc1nnc2c(n1)[nH]c1ccccc12,29.8,-7.1,-4.6,.,6.3,-2.7
O=C(Nc1cccc(S(=O)(=O)N2CCOCC2)c1)c1cnn2c(C(F)F)cc(-c3ccccc3)nc12,39.5,0.4,11.2,2.5,21.2,-10.6
NNC(=O)c1oc2nc(-c3ccc(Cl)cc3)cc(-c3ccccc3)c2c1N,11.4,.,6.8,.,25.4,-1.9
